Data as given in PubChem BioAssay (NCI).
This is part of a sample that, as a whole, favours compounds with a hit. Of some 83,000 tested, about 20% had one in any assay.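 Single-dose data. Exposure time 48 hours. Values below 10 considered active.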 Values without a mark were called inactive. The source made the active and inactive calls.

Tests used:
Experiment in all cases: NCI-60 one-dose screen, 48 h (100 = growth as untreated, 0 = no growth, -100 = all killed)
Conditions in all cases: 10 µM unless noted
[1] = tested on: DU-145 prostate
[2] = tested on: K-562 leukemia
[3] = tested on: MALME-3M melanoma
[4] = tested on: MDA-MB-231 breast
[5] = tested on: RXF 393 renal
[6] = tested on: SF-268 CNS
[7] = tested on: SF-295 CNS
[8] = tested on: SF-539 CNS
[9] = tested on: UACC-257 melanoma
[10] = tested on: M14 melanoma
[11] = tested on: HCT-15 colon
[12] = tested on: HT29 colon
[13] = tested on: SNB-75 CNS
[14] = tested on: SNB-19 CNS
[15] = tested on: U251 CNS
[16] = tested on: PC-3 prostate
[17] = tested on: SK-MEL-5 melanoma
[18] = tested on: UACC-62 melanoma
[19] = tested on: LOX IMVI melanoma
[20] = tested on: SK-MEL-28 melanoma

Structure (SMILES)	growth [1]	growth [2]	growth [3]	growth [4]	growth [5]	growth [6]	growth [7]	growth [8]	growth [9]	growth [10]	growth [11]	growth [12]	growth [13]	growth [14]	growth [15]	growth [16]	growth [17]	growth [18]	growth [19]	growth [20]
N#CC1=C(/N=C/c2ccccc2)Oc2c(ccc3ccccc23)C1c1ccccc1 (stereo not given)	17.6%	12.2%	49.2%	19%	18%	30.8%	3.77% (active)	1.25% (active)	53.6%	4.85% (active)	16.6%	4.48% (active)	10.1%	24.4%	16.9%	8.32% (active)	-3.14% (active)	15.7%	23.9%	41.5%
FC(F)(F)c1cc(Nc2ccc3cc(OCCCN4CCOCC4)ccc3n2)ccc1Cl	47.6%	-27.3% (active)	47.4%	-17.8% (active)	-0.217% (active)	46.9%	-56.7% (active)	-0.973% (active)	49.2%	19%	-0.426% (active)	-50.3% (active)	10.8%	41.1%	-10.6% (active)	23.5%	64.4%	-29.7% (active)	-82.1% (active)	13.7%
Cc1ccc(-n2c(-c3ccccc3)c(-c3ccccc3)c3c(SCC(=O)n4[nH]c(N)cc4=O)ncnc32)cc1	108%	77.1%	97.6%	83.3%	96.6%	107%	89.3%	96%	94.1%	94.3%	101%	94%	97.1%	91.8%	87%	79.4%	87.3%	77.4%	97.7%	101%
CC1(C)CC(=O)CC2(C1)N=C(N)Nc1nc3ccccc3n12 (stereo not given)	115%	103%	104%	96.5%	104%	107%	108%	105%	106%	110%	98.2%	91.6%	82.3%	99.2%	104%	95.7%	97.4%	95.9%	94.9%	101%
CCCCCCCC/C=C\CCCCCCCCOc1ccccc1CC(=O)NCC[N+](C)(C)C	80.1%	54.6%	89.8%	72.9%	16.6%	65.9%	63.8%	77.5%	88.9%	57.4%	56.6%	33.4%	45.9%	25.3%	12.7%	4.4% (active)	74.7%	66.5%	74.1%	88.8%
COc1cc(N=Nc2cc(Cc3ccc(N(C)C)cc3)c(N)cc2N(C)C)c2ncccc2c1	-48.7% (active)	-36.8% (active)	-17.6% (active)	-45.1% (active)	-79.7% (active)	17.3%	11.8%	-85.8% (active)	-33% (active)	-15.7% (active)	-13.2% (active)	-65.4% (active)	28.1%	6.94% (active)	-54.8% (active)	3.89% (active)	-13.8% (active)	-34% (active)	-83.2% (active)	15.7%
N=C1CCC(=N)c2c1c(O)c1ccccc1c2O	106%	65.1%	135%	89.6%	79.6%	85.4%	102%	171%	101%	118%	108%	101%	87.2%	103%	100%	80.3%	126%	102%	81.9%	106%
COc1cccc(-c2nc3sccn3c2-c2ccnc(NCCNS(=O)(=O)c3cccc(F)c3)c2)c1	29.7%	19%	46.6%	64.6%	39.9%	37.8%	15.5%	70.7%	44.6%	33.3%	25.1%	27.9%	27.4%	59.2%	45.4%	14.1%	2.05% (active)	-17.9% (active)	32.7%	56.1%
COc1cccc(-c2nn(-c3ccccc3)cc2-c2ccnc(NCCNC(=O)c3ccccc3)c2)c1	74.5%	38.2%	95.7%	55.3%	79.9%	78.3%	62.1%	96.9%	49.7%	55.3%	50.5%	15.9%	71.1%	72.3%	47.9%	37.7%	34.5%	57.2%	68.7%	88.3%
O=[N+]([O-])c1ccc(C2CC(c3ccccc3)=Nc3ccccc3S2)cc1 (stereo not given)	107%	32.4%	107%	101%	116%	98%	119%	101%	108%	104%	97.6%	97.4%	57.2%	85.8%	62.5%	88.1%	87.5%	84.7%	64.3%	116%
O=C(Nc1ccc(-n2cc(-c3ccncc3)c(-c3ccc(Cl)c(O)c3)n2)cc1)N1CCOCC1	109%	89.9%	92.1%	105%	135%	99.9%	96.4%	92.7%	109%	97%	102%	98.1%	93.3%	103%	96.9%	87.4%	99.1%	101%	98%	100%
Cn1c(I)c(C#C[Si](C)(C)C)c(=O)n(C(=O)c2ccccc2)c1=O	0.184% (active)	-95.2% (active)	-10.3% (active)	64.2%	-81.5% (active)	-18% (active)	87.9%	69.4%	-20.8% (active)	-54.7% (active)	6.55% (active)	1.95% (active)	52.2%	95.8%	24.8%	-56.8% (active)	55.1%	69.9%	-90.4% (active)	-65.6% (active)
CC(=O)OC[C@H]1OC(Sc2sc(C(=O)c3ccc(Br)cc3)c(N)c2-c2nc3ccccc3s2)[C@H](OC(C)=O)[C@@H](OC(C)=O)[C@@H]1OC(C)=O (stereo not given in full)	35.8%	66.4%	20%	10.4%	70.8%	60.9%	69.6%	15.7%	80.1%	61.6%	59.8%	63.1%	-16.7% (active)	75.2%	57.6%	71.3%	22.1%	89.3%	37.1%	70.7%
COc1cc(/C=C/C(=O)N2CCN(C(=O)c3cc(OC)c(OC)c(OC)c3)CC2)ccc1OCCCN1C(=O)c2cccc3cccc(c23)C1=O	79.1%	78.7%	125%	101%	74.2%	90.6%	71.9%	99.9%	101%	99.3%	72%	91.8%	93.1%	99.5%	83.4%	25.5%	75.5%	64.3%	68.8%	81.9%
COc1ccc(-c2nc(SCCC(C)C)nc(N/N=C\c3cccc([N+](=O)[O-])c3)c2C#N)cc1	34.1%	56.8%	50%	23.4%	28%	25.1%	32.1%	27.5%	81%	61.3%	38.7%	30.3%	-14% (active)	45.1%	8.23% (active)	40.5%	71.1%	67.5%	18.8%	67.5%
